About 83,000 compounds went through this panel and 20% of them were active in at least one assay; those are over-represented in the sample as a whole.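 Percent growth is the endpoint: 0 to 100 indicates growth inhibition (40 means 60% inhibition), 0 means no net growth, and negative values indicate cell death.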 Values without a mark were called inactive. The source made the active and inactive calls. How the source made its calls: active means growth percent below 10; inactive means the rest.
Legend:
Assay in all cases: NCI-60 one-dose screen, 48 h (100 = growth as untreated, 0 = no growth, -100 = all killed)
Conditions in all cases: 10 µM unless noted
[1] = tested on: HCT-15 colon
[2] = tested on: HT29 colon
[3] = tested on: SNB-75 CNS
[4] = tested on: SNB-19 CNS
[5] = tested on: U251 CNS
[6] = tested on: PC-3 prostate
[7] = tested on: SK-MEL-5 melanoma
[8] = tested on: LOX IMVI melanoma
[9] = tested on: SK-MEL-28 melanoma
[10] = tested on: UACC-62 melanoma

| SMILES | growth [1] | growth [2] | growth [3] | growth [4] | growth [5] | growth [6] | growth [7] | growth [8] | growth [9] | growth [10] |
| --- | --- | --- | --- | --- | --- | --- | --- | --- | --- | --- |
| CCN=c1sc2c(n1NC(=O)c1cc3ccc1CCc1ccc(cc1)CC3)C(=O)c1ccccc1C2=O | -68.1% (active) | 49% | -98.2% (active) | -74.3% (active) | -81.5% (active) | -2.79% (active) | -96.9% (active) | -83.9% (active) |  |  |
| CN1CCN(CCCNC(=O)c2c3c(n4ccccc24)C(=O)c2ncccc2C3=O)CC1 | 4.07% (active) | 0.534% (active) | -4.64% (active) | -4.84% (active) | -15.7% (active) | -1.89% (active) | -96% (active) | -31.7% (active) | 61.5% |  |
| CC1(C)C2=C(C(=O)N1Cc1ccccc1)C(c1ccco1)N(C(=O)C1CCC1)CCN2 (stereo not drawn) | 109% | 106% | 83.7% | 98.9% | 100% | 95.2% | 105% | 96.8% |  |  |
| CCCc1cc(CCC)n2nc(N)nc2n1 | 107% | 108% | 95.6% | 113% | 110% | 96.9% | 107% |  | 105% | 111% |
| CC(=O)CC(=O)c1ccccc1.[Cu+2] | 94.3% | 106% | 121% | 96.6% | 105% | 96.8% | 82.8% | 83.9% | 105% |  |
| CNC(=O)c1cc(Oc2cccc3nc(NC(=O)Nc4ccc(F)cc4F)ccc23)ccn1 | 18.1% | 35.9% | -64.4% (active) | 54.8% | 14.9% | 38.5% | 22.7% | 19.8% | 30.8% |  |
| O=C(Nc1cccc(Cl)c1)Oc1c(Cl)c(Cl)c(Cl)c(Cl)c1Cl | 100% | 96.3% | 76.2% | 99.1% | 102% | 86.9% | 90.6% | 95.9% | 109% |  |
| Cc1ccc(C(F)(F)F)cc1N1CCN(C(=O)[C@H]2C[C@H]2c2ccc(C(F)(F)F)nc2)CC1 | 93.2% | 79.8% | 92.2% | 90.5% | 94.2% | 77.7% |  | 96.2% | 100% | 74.8% |
| Nc1n[nH]c2cccc(C#Cc3cccc(C(=O)Nc4ccc(Cl)c(C(F)(F)F)c4)c3)c12 | 56.4% | 26% | 65.7% | 89.1% | 69% | 59.6% |  | 18.1% | 24.7% | 22.2% |
| COC(=O)[C@H](C)NC(=O)[C@@H]1CCCN1C(=O)CNC(=O)[C@H](C)N | 97.4% | 104% | 78.3% | 98.6% | 103% | 102% |  | 96.3% | 118% | 88.8% |
